Rows were chosen to be rich in hits. Some 2.8% of all compounds tested hit in one or more screens of this group.
Six1-Eya2 blk: blocks human Six1 binding to Eya2; Q15475+O00167; AlphaScreen GST-Six1/His-Eya2 binding, biochemical; stronger effect = lower value; activity change, % (test concentration not listed); 0.56% of 360,000 active; in the data active = activity change below about -65%; inconclusive = mostly about -30% to -63%
Target sequence (O00167 whole entry, looked up): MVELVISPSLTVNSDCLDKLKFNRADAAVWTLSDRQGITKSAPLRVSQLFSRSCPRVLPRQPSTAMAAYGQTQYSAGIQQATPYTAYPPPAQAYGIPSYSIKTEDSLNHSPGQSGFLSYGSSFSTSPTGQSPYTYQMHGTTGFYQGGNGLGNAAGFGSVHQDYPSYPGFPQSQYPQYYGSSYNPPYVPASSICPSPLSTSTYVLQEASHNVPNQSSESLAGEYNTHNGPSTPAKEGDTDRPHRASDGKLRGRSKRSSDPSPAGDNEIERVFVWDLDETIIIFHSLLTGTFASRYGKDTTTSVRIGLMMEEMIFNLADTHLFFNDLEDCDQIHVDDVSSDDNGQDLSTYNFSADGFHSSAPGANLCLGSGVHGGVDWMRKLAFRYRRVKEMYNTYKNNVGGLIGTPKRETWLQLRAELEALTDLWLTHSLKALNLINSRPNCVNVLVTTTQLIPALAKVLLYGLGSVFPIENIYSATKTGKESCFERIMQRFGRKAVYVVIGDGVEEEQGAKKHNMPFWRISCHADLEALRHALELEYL
Target sequence (Q15475 whole entry, looked up): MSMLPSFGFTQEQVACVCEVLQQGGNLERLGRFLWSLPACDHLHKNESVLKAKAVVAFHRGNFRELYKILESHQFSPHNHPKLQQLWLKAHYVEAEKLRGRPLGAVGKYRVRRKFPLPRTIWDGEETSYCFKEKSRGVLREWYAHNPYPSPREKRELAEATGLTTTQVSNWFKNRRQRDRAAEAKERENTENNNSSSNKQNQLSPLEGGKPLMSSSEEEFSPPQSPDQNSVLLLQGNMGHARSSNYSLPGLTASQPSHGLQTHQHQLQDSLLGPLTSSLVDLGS
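GST-Six1 + His-Eya2 (5X stock: 250/500 nM); Tris pH 8.0, 300 mM NaCl, 0.05% BSA, 0.02% Tween 20; GSH donor/Ni acceptor beads; 1 h 37 °C dark; AlphaScreen readout.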
S2 tox: viability counter-screen for ATXN expression inhibitors. S2 cells (HEK-293 line with an ATXN2-luciferase reporter) viability, CellTiter-Fluor protease fluorescence, 24 h. Potency, µM (titrated, usually from 56.7 µM), hits mostly cytotoxic. 0.49% of 400,000 active. AID 651635; also: nearly all actives have a fitted effect of over 40% in size
HepG2 viability: counter-screen for TGF-b inhibitors: cytotoxicity in HepG2 cells; HepG2 CAGA-GFP viability, ATP luminescence, 18 h; Potency, µM (series often up to 46.1 µM), most hits filed as cytotoxic; 0.76% of 410,000 active
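HepG2 CAGA-GFP cells (1000/well, DMEM with 1% FBS) received compound, then TGF-beta at 500 pg/mL final, and were incubated 18 hours at 37 degrees C. Viability was read by CellTiter-Glo luminescence. Media-only wells were set as complete cell-killing and DMSO as no toxicity.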
ATXN2 expr inh: ATXN2 expression inhibition; HEK-293 ATXN2-luciferase reporter, luminescence, 24 h; AID 1745845; Potency, µM (top dose mostly 57 µM), usual class: inhibitors; 0.72% of 360,000 active; also: nearly all actives have a fitted effect of over 55% in size
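ATXN2-luciferase reporter cells (luciferase flanked by upstream and downstream ATXN2 gene portions) were treated 24 h at 37 °C with compounds at up to 57 uM. SteadyGlo luminescence gave expression; GF-AFC fluorescence gave viability.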
TGFb SMAD3 inh: TGF-b pathway inhibition; HepG2 CAGA-GFP TGF-b/SMAD3 reporter, GFP fluorescence, 18 h; TGF-beta stimulated, 500 pg/mL final; Potency, µM (titrated, usually from 46.1 µM), most hits filed as inhibitors; 1.2% of 410,000 active; also: nearly all actives have a fitted effect of over 65% in size
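HEPG2 CAGA-GFP reporter cells (1000/well, DMEM with 1% FBS) received compounds, then recombinant TGF-beta at 500 pg/mL final for 18 hours at 37 degrees C. Per-cell GFP summed per well was normalised to unstimulated and stimulated DMSO controls before curve fitting.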
CtBP-E1A inh: inhibitors of CtBP/E1A interaction. AlphaScreen GST-E1A/His-CtBP binding, 1536-well; stronger effect = lower value. activity change, % (concentration not given with the values). 0.49% of 340,000 active. AID 651724; in the data active = activity change below about -65%; inconclusive = mostly about -30% to -63%
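In 5 uL wells, 23 nL compound meets equimolar GST-E1A and His-CtBP (5X stock 125 nM each) for 2 h, 37 °C. Beads (5X, 50 ug/mL) then 1 h, 37 °C, dark.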
Hits are given with their value; . = inactive; ? = inconclusive; / = not tested or not shown. Unless noted, calls follow the shape of the dose curve; as a rule, active = well fitted curve in the direction sought with a large enough effect; inconclusive = small, poorly fitted or top-dose-only effect, or another doubt; inactive = no such curve, though single readings can be large; an effect the other way counts as inactive or inconclusive.

SMILES	Six1-Eya2 blk	S2 tox	HepG2 viability	ATXN2 expr inh	TGFb SMAD3 inh	CtBP-E1A inh
Cc1ccc(S(=O)(=O)c2cn(CC(=O)Nc3cccc(C)c3)c3cc4c(cc3c2=O)OCO4)cc1	/	.	.	.	.	/
CC(C)(C)c1ccc(C(=O)CC(Sc2ccc(Cl)cc2)C(=O)O)cc1 (configuration not stated)	.	/	16µM	?	?	.
COC(=O)c1cn(NC(=O)c2cnccn2)c(=O)c2ccccc12	?	.	.	.	.	?
COc1ccc(NC(=O)C(=O)NCC(c2ccco2)N2CCc3ccccc3C2)cc1OC (configuration not stated)	.	.	.	.	2.5µM	.
CCOc1ccc(NC(=O)c2nc(S(=O)(=O)Cc3ccccc3)ncc2Cl)cc1	/	/	11µM	/	11µM	/
Cc1ccc(OCc2ccc(-c3nc(C#N)c(NCc4ccccc4Cl)o3)o2)cc1	/	20µM	.	?	?	/
Oc1ccc(Nc2nc(N3CCCC3)c3ccccc3n2)cc1	?	?	11.2µM	?	?	?
O=C(Oc1cccc2cccnc12)c1ccco1	?	.	.	.	12.6µM	?
COC(=O)c1sccc1S(=O)(=O)N(CC(=O)Nc1cc(C)cc(C)c1)c1ccc(Cl)cc1	/	.	.	.	?	/
O=C(CCNC(=O)Cn1cnc2ccccc2c1=O)NCC1COc2ccccc2O1 (configuration not stated)	.	.	12.6µM	.	.	.
O=C(Nc1ccc(-c2nc3ccccc3o2)c(O)c1)c1cc(-n2cnnc2)ccc1Cl	.	.	17.8µM	.	.	.
COC1=C(Nc2ccccc2)C(=O)C(OC)=C(Nc2ccccc2)C1=O	.	.	.	.	.	.
c1ccc(-c2nc3ccccn3c2NC2CCCC2)nc1	?	?	.	?	.	-67.4
CC(C)C[C@H](NC(=O)[C@@H](NC(=O)c1cccc(-c2ccccc2)n1)[C@@H](C)O)B(O)O	/	/	/	0.061µM	/	/
O=C(N/C(=C/C=C/c1ccccc1)C(=O)N1CCCCC1)c1ccc([N+](=O)[O-])cc1	.	1.5µM	.	.	?	.
CCC(=O)NC(c1ccccc1OC)c1ccc2cccnc2c1O (configuration not stated)	-88	?	3.5µM	?	2.5µM	?
CCOC(=O)C1=C(C2=CCCCC2)c2ccc(OC)cc2N(S(=O)(=O)C(F)(F)F)C1C(=O)OCC (configuration not stated)	.	?	.	?	14.1µM	.
Cc1c(C(=O)NCCCN2CCCC2=O)cnn1-c1ncc2c(n1)-c1ccccc1CC2	/	.	/	/	/	/
Oc1cc(-c2cccs2)cc2c1OCCN(Cc1cn[nH]c1-c1ccc(Cl)cc1)C2	/	.	/	/	/	/
Cc1nc(-c2cccs2)sc1C(=O)NN	.	.	.	.	.	.
Cc1ccc(CN(C(=O)c2ccc([N+](=O)[O-])cc2)c2ccccn2)cc1	/	.	.	.	.	/
C=CCNC(=O)c1onc(CSc2ccc(F)cc2)c1C(=O)NCC=C	.	.	.	.	.	.
O=C(NNC(=S)Nc1cccc(C(F)(F)F)c1)c1ccc(Cl)cc1Cl	.	.	.	.	?	.
N#CC(=C1Nc2ccccc2S1)c1ccnc(OCc2ccc(CN3CCOCC3)cc2)n1	/	/	/	0.0137µM	/	/
O=C(O)CSc1cc(NS(=O)(=O)c2cccc([N+](=O)[O-])c2)c2ccccc2c1O	.	.	.	?	10µM	.
SMILES	Six1-Eya2 blk	S2 tox	HepG2 viability	ATXN2 expr inh	TGFb SMAD3 inh	CtBP-E1A inh
CC(=O)/C=C/n1c(=S)oc2ccccc21	.	/	15.8µM	?	6.31µM	.
CCOc1ccc(NCc2ccccc2OCc2cccc(F)c2)cc1	.	.	.	.	?	.
O=C1C=C(N(CCO)Cc2ccccc2)c2ccccc2C1=O	.	/	10µM	26.7µM	8.91µM	?
CC(C)C(CCNC1CCN(C)CC1)c1ccc(Cl)cc1 (configuration not stated)	.	?	.	?	?	.
O=c1[nH]c2ccccc2n1CCCN1CCN(C(c2ccccc2)c2ccccc2)CC1	/	?	/	32µM	/	/
COc1ccc(S(=O)(=O)n2oc(=O)cc2-c2ccccc2)cc1OC	-95	.	.	.	.	?
O=C(NCCN1Cc2ccccc2OC(c2ccsc2)C1)c1ccc2[nH]ccc2c1 (configuration not stated)	/	.	/	/	/	/
